Assay results as given in PubChem BioAssay (NCI).
“And” between values parts separate entries of the source, which are not always exact repeats. Equal values may be shown once. About 79,000 compounds went through this panel and 15% of them were active in at least one assay; those are over-represented in the sample as a whole. The source made the active and inactive calls. Rule as the data show it: active = growth inhibition above about 70%; inactive = the rest.

What was measured:
[1] = NCI Yeast Anticancer Drug Screen. Data for the rad50 strain (AID 155);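 also: 0% = growth of vehicle-only cultures of the same strain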; details: S. cerevisiae rad50 strain growth inhibition; at 50.0 µM; active compounds read high
How it was run: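 Cells are treated with compound, grown, and their growth is then scored against vehicle-only cultures of the same repair-deficient yeast strain.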

[2] = NCI Yeast Anticancer Drug Screen. Data for the mec2-1 strain (AID 157); details: S. cerevisiae mec2-1 strain, at 50.0 µM, active compounds read high
How it was run: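 Growth inhibition is read against vehicle-treated controls after compound exposure of the mec2-1 yeast strain, which is defective in DNA damage repair or cell cycle control.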

[3] = NCI Yeast Anticancer Drug Screen. Data for the sgs1 mgt1 strain (AID 161);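 also: 0% = growth of cultures given vehicle only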; details: S. cerevisiae sgs1 mgt1 strain, at 50.0 µM, active compounds read high
How it was run: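 Growth of a repair-deficient yeast mutant was monitored after compound treatment and expressed as inhibition relative to vehicle-treated cultures.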

[4] = NCI Yeast Anticancer Drug Screen. Data for the cln2 rad14 strain (AID 165);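 also: 0% = growth equal to vehicle treated cultures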; details: S. cerevisiae cln2 rad14 strain, at 50.0 µM, active compounds read high
How it was run: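 Growth inhibition, relative to vehicle-treated controls, is the read-out. The test organism is a yeast strain with defined genetic alterations, cln2 rad14.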

[5] = NCI Yeast Anticancer Drug Screen. Data for the bub3 strain (AID 167); details: S. cerevisiae bub3 mutant strain, at 50.0 µM, active compounds read high
How it was run: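 Part of a panel of yeast mutants defective in DNA damage repair or cell cycle regulation. Each strain is grown with compound, and inhibition is calculated relative to solvent-treated cultures.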

[6] = NCI Yeast Anticancer Drug Screen. Data for the mlh1 rad18 strain (AID 175); details: S. cerevisiae mlh1 rad18 strain growth inhibition; at 50.0 µM; active compounds read high
How it was run: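 Cells of a genetically altered yeast strain, deficient in DNA damage repair, were treated with compound. Their growth was then compared with that of vehicle-treated cultures to give inhibition.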

Measured: growth inhibition

O=[N+]([O-])c1ccc(/C=N\NP(Br)(c2ccccc2)(c2ccccc2)c2ccccc2)cc1
inactive: [1] 15.4% | [2] 0.3% | [3] 26.9% | [4] 3.95% | [5] -2.5% | [6] 4.75%

CNC(C)Cc1ccccc1OC (stereo unspecified) (tested in a mixture with another compound)
inactive: [1] -14.8% | [2] 1.9% | [3] 4.15% | [4] -35.9% | [5] 9.55% | [6] -7.7%

CCCCN(CCCC)CC(O)c1ccc(Br)cc1 (stereo unspecified)
inactive: [1] 33.5% | [2] 15.4% | [3] 54% | [4] 16.7% | [5] 28.9% | [6] 44.1%

COC(=O)Nc1nc2ccccc2[nH]1
inactive: [1] -18.6% | [2] -4.4% | [3] -13% | [4] 4.2% | [5] 2.45% | [6] 7.15%

O=NN(O)c1ccccc1.O=NN(O)c1ccccc1.[Mn+2]
inactive: [1] 4.85% | [2] 0.15% | [3] 13.1% | [4] -46.5% | [5] -4.3% | [6] 3.85%

O=C(O)c1cc(I)cc(I)c1I
inactive: [1] -5.55% | [2] -16.1% | [3] -34.5% | [4] -70.2% | [5] 1.25% | [6] 12.7%

COc1ccc(/C=C\c2cc(OC)c(OC)c(OC)c2)cc1OC(=O)CCC(=O)O
inactive: [1] -13.1% | [2] -12.3% | [3] 8.7% | [4] 24.1% | [5] 14.2% | [6] -27.1%

O=P1(N(CCCl)CCCl)OC(c2ccccc2)=CCN1c1ccccc1 (stereo unspecified)
inactive: [1] 0.6% | [2] 20.1% | [3] 57.2% | [4] 32.4% | [5] 50% | [6] 34.6%

O=C(O)COc1ccc(Cl)cc1Cl (tested in a mixture with another compound)
inactive: [1] -0.5% | [2] -3.35% | [3] 14.7% | [4] -19.1% | [5] -9.5% | [6] -0.9%

CCN1CCC2(CC1)COCc1ccccc12
inactive: [1] 18.3% | [2] 7.8% | [3] 16.4% | [4] 4.15% | [5] 3.15% | [6] 29.6%

CCN(CCCl)c1cccc(NC(=O)c2ccc(C(=O)Nc3cccc(CN(C)C)c3)cc2)c1
inactive: [1] 5.55% | [2] -6.3% | [3] 20.5% | [4] -1.95% | [5] -14.4% | [6] 26.3%

CC1(C(=O)O)C2[Se]c3[se]ccc3C2C1(C)C(=O)O (stereo unspecified)
inactive: [1] -3.45% | [2] -12.7% | [3] -3.5% | [4] -12.2% | [5] 1.8% | [6] -4.55%

S=C=NCc1ccccc1
inactive: [1] -1.55% | [2] 2.65% | [3] 20.4% | [4] -12.9% | [5] 0.85% | [6] 1.9%

O=[N+]([O-])c1ccc(/C=C/c2ccc(Cl)c(S(=O)(=O)F)c2)c(Cl)c1
inactive: [1] 15.6% | [2] -4.95% | [3] -1.7% | [4] 2.45% | [5] 13% | [6] -6.3%

C[N+](C)(C)NP(=O)(N[N+](C)(C)C)c1ccccc1
inactive: [1] 3.2% | [2] -8.15% | [3] -19.3% | [4] 11.6% | [5] 1.95% | [6] -11.1%

CCC(C)(C)OC(=O)CCl
inactive: [1] -0.25% | [2] 1.25% | [3] 7.8% | [4] 5.2% | [5] 36.7% | [6] -5.15%

CCOP(=S)(OCC)N(C)C(=O)Oc1cccc(C(C)C)c1
inactive: [1] 0.95% | [2] -1.05% | [3] 8.95% | [4] -6.1% | [5] -20.4% | [6] 12.2%

CC1=C(C#N)C2(CCN(C)CC2)C(C#N)=C(C)N1
inactive: [1] 13.3% | [2] 8.75% | [3] 3.05% | [4] -27.9% | [5] -3% | [6] -4.4%

Cc1cc(N(CCCl)CCCl)ccc1C1N(Cc2ccc(N(C)C)cc2)CCN1Cc1ccc(N(C)C)cc1
inactive: [1] 13.5% | [2] 1.55% | [3] 16.4% | [4] -3.4% | [5] 1.6% | [6] 18.6%

CCN(CC)CC(=O)c1ccccc1
inactive: [1] -24.1% | [2] -8.85% | [3] -21.2% | [4] 9.45% | [5] 3.15% | [6] -45.7%

CC12C(=O)C(C)(C(c3ccccc3)=C1c1ccccc1)C1(C#N)NC21C#N (stereo unspecified)
inactive: [1] 14.9% | [2] 2.65% | [3] 22.8% | [4] 18.2% | [5] 13.8% | [6] 40%

CCOP(=O)(CSCCC1(C)NC(=O)NC1=O)OCC (stereo unspecified)
inactive: [1] 8.6% | [2] -9.7% | [3] 23.9% | [4] 2.65% | [5] 7.2% | [6] 7.45%

CCN(CC)C1C=CCCC1 (stereo unspecified)
inactive: [1] -18.1% | [2] -8.05% | [3] -20.1% | [4] 0.75% | [5] -11.7% | [6] -7.3%

ClCCCCl
inactive: [1] 13.2% | [2] -15.8% | [3] -3.85% | [4] -7.4% | [5] 4.9% | [6] -27.6%

O=C(c1ccccc1)C1C(C(=O)c2ccccc2)N1C1CCCCC1 (stereo unspecified)
active: [1] 81.8% | [5] 84.5% | [6] 80.8%
inactive: [2] 32% | [3] 14.8% | [4] 2.3%

Oc1ccccc1-c1ccccc1
inactive: [1] 16.6% and 17.9% | [2] 11.1% and 14.4% | [3] 11% and 8.2% | [4] -16.1% and 0.75% | [5] -2.55% and -8.25% | [6] 21.4% and 20.1%

O=C1SCCC1CO (stereo unspecified)
inactive: [1] -8.65% | [2] 3.9% | [3] -6.8% | [4] -3.15% | [5] -2.3% | [6] -8.45%

Fc1ccc(C2(N3CCC4(CC3)OCCO4)CCCCC2)cc1
inactive: [1] -8.05% | [2] 9% | [3] 14.1% | [4] -15.5% | [5] 0.1% | [6] 5.6%

O.O.[NH-]C1(C(=O)O)CCCC1.[NH-]C1(C(=O)O)CCCC1.[Ni+2]
inactive: [1] -12% | [2] -15.9% | [3] -16.6% | [4] 19.4% | [5] -48.9% | [6] -17.4%

NC1C[S][Sn][O]C1=O (stereo unspecified)
inactive: [1] 14.2% | [2] 14.3% | [3] 3.2% | [4] -21.4% | [5] 4.9% | [6] 14.6%

CC1OC(O[C@@H]2C=C3CC[C@@H]4[C@H](CC[C@]5(C)[C@@H](c6ccc(=O)oc6)CC[C@]45O)[C@@]3(C)CC2)C(O)C(O)C1O (stereo partly specified)
inactive: [1] 2.85% | [2] -37.5% | [3] -25% | [4] 13.1% | [5] -15.9% | [6] 4.7%

NS(=O)(=O)c1ccc([As](=O)(O)O)cc1
inactive: [1] -1.1% | [2] -3.85% | [3] 5% | [4] -45.5% | [5] 12.2% | [6] -15.7%

COc1cc2c(c(OC)c1OC)-c1ccc(O)c(=O)cc1[C@@H](NC(C)=O)CC2
inactive: [1] 24% and 43.6% | [2] 1.95% and 34.6% | [3] 54.9% | [4] 35.5% | [5] 62.5% | [6] 22.9% and -13.1%

CC(C)(C)[SH+]CC[SH+]C(C)(C)C.[C-]#[O+].[C-]#[O+].[C-]#[O+].[C-]#[O+].[Cr]
inactive: [1] 13.6% | [2] -19.1% | [3] -7.25% | [4] -4.4% | [5] 3.65% | [6] 3.35%

CCNC(=S)S
inactive: [1] -7.35% | [2] -8.4% | [3] -13.1% | [4] -0.6% | [5] -2.25% | [6] -3.75%

OCCCCO
inactive: [1] -5.9% | [2] -1.7% | [3] -12% | [4] -10.4% | [5] -12.1% | [6] 1.35%
